# Test results reported in PubChem BioAssay AID624296 (National Center for Advancing Translational Sciences (NCATS), 2012).
# Out of some 350,000 compounds screened, about 9,900 (2.8%) were called active. Not shown: some 15% with an inconclusive outcome. Calls follow the shape of the dose curve; as a rule, active = well fitted activation curve with a large enough effect; inconclusive = small, poorly fitted or top-dose-only effect; inactive = no such curve, though single readings can be large or run the other way. The entries come from a sample that favours actives as a whole. Entries that show only a call come without a potency.
# Assay: A quantitative high throughput screen for small molecules that induce DNA re-replication in MCF 10a normal breast cells. Also: nearly all actives have a fitted effect of over 50% in size.
# Details: MCF 10A DNA re-replication, Hoechst nuclear intensity, 48 h; series mostly up to 46.1 µM
# Potency is read from the fitted curve at half-maximal effect.
row,Structure (SMILES),Potency
1,CC(=O)Nc1ccc(OCC(O)CN2CCN(c3ccccc3Cl)CC2)cc1 (stereo unspecified),inactive
2,CCOC(=O)c1c(NC(=O)CNC2CCCc3ccccc32)sc(C(N)=O)c1C (stereo unspecified),16.4 µM (active)
3,Cc1ccc(OCC(=O)Nc2ccc(NC(=O)c3cccs3)cc2)c(C)c1,20.6 µM (active)
4,CCOC(=O)c1cc2c(=O)n3ccccc3nc2n(CC(C)C)c1=NC(=O)c1c(-c2c(F)cccc2Cl)noc1C,3.26 µM (active)
5,COc1cc(/C=N\Nc2nc(-c3cccs3)c(NC(C)=O)s2)ccc1O,inactive
6,COc1ccc(NC(=O)c2cccc(NC(=O)c3ccco3)c2)c(OC)c1,inactive
7,COc1ccc(OCCCON2C(=O)c3ccccc3C2=O)cc1,inactive
8,COC(=O)c1ccc(C)c(NC(=O)Cn2c(C)csc2=O)c1,inactive
9,CCCN(CC1CC1)C(=S)NC(=O)c1ccccc1Br,inactive
10,COc1ccc2cc(S(=O)(=O)Nc3ccccn3)ccc2c1,inactive
11,COC(=O)c1ccc(COc2ccc(/C=C/C(=O)c3ccc(OC)c(CSCC(=O)O)c3)cc2OC)cc1,2.91 µM (active)
12,Nc1nc(-c2sc3nc4c(cc3c2N)CCCC4)nc(N2CCOCC2)n1,6.51 µM (active)
13,CC(=O)Nc1ccc(/C=N/Nc2ccc(C(=O)c3c(C)cc4ccccn34)cc2[N+](=O)[O-])cc1,inactive
14,O=C(OCC(=O)N1CCN(c2ccccc2)CC1)c1ccc([N+](=O)[O-])s1,inactive
15,CCOC(=O)C1CCN(c2ncnc3c2oc2ccc(Br)cc23)CC1,20.6 µM (active)
16,C=CC(=O)OCCOCCOCCOCCOC(=O)C=C,5.8 µM (active)
17,CC(C)CN(Cc1c(O)ccc2c(=O)c(-c3ccccc3)coc12)CC(C)C,inactive
18,COc1ccc(CCc2nc(-c3cccs3)no2)cc1,inactive
19,CCOC(=O)C(=Cc1ccccc1OC)C(=O)OCC,14.6 µM (active)
20,CC(C)(C)OC(=O)C1=C(CO)CS[C@@H]2[C@H](NC(=O)Cc3ccccc3)C(=O)N12,inactive
21,Cc1ccc(OC(=O)c2cc3ccccc3o2)cc1,inactive
22,CN(c1ccccc1)S(=O)(=O)c1ccc(Cl)c(C(=O)OCC(=O)NCc2ccco2)c1,inactive

row,Structure (SMILES),Potency
1,O=C(Cn1cc(C(F)(F)F)ccc1=O)Nc1ccc2c(c1)OCCO2,inactive
2,CC(=O)c1c(C)oc2ccc(NS(=O)(=O)c3ccccc3)cc12,inactive
3,Cc1nnc(NC(=O)c2ccc3nccnc3c2)s1,inactive
4,COC(=O)C1=C(C)N(Cc2ccccc2)C(=NCCCOC(C)C)N[C@H]1c1ccccc1,inactive
5,CC1CCN(c2ccc(C(=O)NCc3ccc4c(c3)OCO4)cc2[N+](=O)[O-])CC1,inactive
6,COc1cccc(-n2c(SCC(=O)NC3CCS(=O)(=O)C3)nc3ccccc3c2=O)c1 (stereo unspecified),inactive
7,Cc1ccccc1OCC(O)CN1CCN(c2ccccn2)CC1 (stereo unspecified),inactive
8,CCOC(=O)c1c(C)[nH]c(C)c1S(=O)(=O)N(C)CC(=O)Nc1ccccc1C,inactive
9,COCC(=O)N(C)[C@H]1C[C@H]2c3cc(Oc4ccccc4C)ccc3CCN2C(=O)[C@H]1[C@H](C)O,inactive
10,CCCc1nc2c(c(=O)c3ccccc3n2C)c(=O)n1C1CCCCCC1,14.6 µM (active)
11,Cc1ccccc1-c1ccc(Nc2ccc(C(=O)N3CCOCC3)cc2)nn1,inactive
12,C=CCNc1nc(N)c(C(=C(C#N)C#N)c2ccccc2)s1,16.4 µM (active)
13,COc1ccc(OC)c(S(=O)(=O)Nc2c(C)nn(C)c2C)c1,inactive
14,O=C(CSc1nc2ccccc2c(=O)[nH]1)Nc1nc(-c2ccc(Br)cc2)cs1,inactive
15,CCC(=O)Nc1ccc2nn(-c3ccc(F)cc3)nc2c1,inactive
16,CCn1ccnc1CN(C)C(=O)c1cc(COc2ccc(Cl)cc2OC)on1,inactive
17,CCCCc1ccc(NS(=O)(=O)c2cccc(C(=O)N3CCCN(C)CC3)c2)cc1,inactive
18,O=C(Nc1ccn(CCCNCc2ccc3[nH]ccc3c2)c(=O)n1)OCc1ccccc1,inactive
19,COc1ccc2c(c1)C=CC1(O2)N(CCO)c2ccccc2C1(C)C (stereo unspecified),20.6 µM (active)
20,CC(OC(=O)c1ccc([N+](=O)[O-])cc1)C(=O)NCC1CCCCC1 (stereo unspecified),inactive
21,CCO/N=C(/C)c1c(O)cc(-c2ccccc2)n(-c2ccccc2)c1=O,14.6 µM (active)
22,COc1ccc(Cl)cc1NC(=O)C1CC(=O)N(c2ccc(F)cc2)C1 (stereo unspecified),inactive

row,Structure (SMILES),Potency
1,O=C(Nc1ccc(NC(=O)c2cccs2)cc1)c1ccc2ccccc2c1,inactive
2,Cc1sc2ncnc(N3CCC(C(=O)Nc4ccc(F)cc4Cl)CC3)c2c1C,inactive
3,O=C(COC(=O)c1ccccc1O)NCc1ccco1,inactive
4,Cc1cccc(NC(=O)c2ccc([N+](=O)[O-])o2)c1,2.91 µM (active)
5,Cn1cccc1C(=O)OCC(=O)NCCc1ccccc1,inactive
6,O=C(COc1ccccc1)NCCc1nc2ccccc2[nH]1,inactive
7,O=C1c2ccccc2C(=O)N1CCCCCCN1C(=O)c2ccccc2C1=O,inactive
8,COc1ccc(C2=NN(C(=O)c3ccccc3C(=O)O)C(c3ccccc3O)C2)cc1 (stereo unspecified),inactive
9,CC[C@]1(C(=O)OC)[C@H]2C(=O)N(Cc3ccccc3)C(=O)[C@H]2[C@H]2CN=C(SCc3ccc(Cl)cc3)N21,inactive
10,O=C(N[C@H]1C/C=C\C(c2cccc(F)c2)N(Cc2ccccc2)C(=O)C1)OCC1c2ccccc2-c2ccccc21 (stereo partly specified),inactive
11,CC(=O)c1c(N2CCN(c3ccc(F)cc3)CC2)nc(=S)n(-c2ccccc2)c1C,inactive
12,Cc1ccsc1C(=O)NNC(=O)COc1ccc(Br)cc1,inactive
13,CCOc1cc(C=NNC(=O)CCCC(=O)NN=Cc2ccc(O)c(OCC)c2)ccc1O,inactive
14,CCCC(=O)n1nc(-c2ccccc2)nc1N,inactive
15,Cc1ccc2nc(Nc3ccccc3)cc(C)c2c1,inactive
16,Cc1cc(C)c2c(=O)[nH]c(SCC(=O)Nc3ccc(Br)cc3)nc2n1,11.6 µM (active)
17,O=C(Nc1cccc(-c2nc3ccccc3[nH]2)c1)c1ccc(C(=O)Nc2cccc(-c3nc4ccccc4[nH]3)c2)cc1,inactive
18,COc1cccc(C(=O)Nc2ccc(NC(=O)c3ccco3)cn2)c1,inactive
19,COc1ccc(C(=O)COC(=O)c2c(C)noc2C)cc1Cl,inactive
20,C#CCOCCOCCOCCNc1nc(N2CCN(C(=O)Cn3cc(CCO)nn3)CC2)nc(N2CCN(C(=O)Cn3cc(CCCN=C(N)N)nn3)CC2)n1,inactive
21,O=C(NN=Cc1ccc(N2CCOCC2)cc1)c1cc2ccccc2cc1O,inactive
22,COc1ccc(NC(=O)/C(N=Nc2cccc(S(=O)(=O)Nc3ccc(SC(F)F)cc3)c2)=C(\C)O)cc1,inactive
